The results in this text go back to PubChem BioAssay (NCI).

The panel holds about 79,000 compounds, 15% with a hit somewhere; the sample as a whole holds those more often. Values without a mark were called inactive. Cut-off read from the data, not from the text of the source: active = growth inhibition above about 70%; inactive = the rest.

A short description of the first experiment: NCI Yeast Anticancer Drug Screen. Data for the mgt1 strain (AID 153). To be noted: S. cerevisiae mgt1 mutant growth inhibition; at 1.2 µM; stronger effect = higher value. In a few lines: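 Genetically defined yeast (mgt1) treated with compound; inhibition of growth expressed against vehicle-treated controls.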
For the compound `CN(C)CC(CN(C)C)C(=O)/C=C/c1ccc(Cl)cc1Cl`, the growth inhibition is -2%.
Still for that read-out and setting: to `c1ccc2c(c1)ccn2CCc1c[nH]c2ccccc12` belongs -26%; to `Cc1ccccc1NC(=O)c1c(C)oc2c1C(=O)c1ccccc1C2=O`, -40%.
On the same count and under the same terms, as for `CC(C)OC(=O)NNc1c(Cl)cc(Cl)cc1Cl`, the figure is -2%; as for `COc1ccc2nc3cccc([N+](=O)[O-])c3c(NCCNCCO)c2c1`, -2%.
Take `COc1ccc2c(c1)CCCC(Br)C2=O` (configuration not stated): the growth inhibition is 26%.
Take `CCC(OC(C)=O)C1CC(C(C)C)CCC1C` (configuration not stated): the growth inhibition was -1%.
Take `O=S(=O)(c1cccc(C(F)(F)F)c1)N1c2ccccc2-n2cccc2C1c1cccnc1` (configuration not stated): the growth inhibition was -43%.
The same measure, in the same setting: as for `c1ccc(-c2cc(C3CO3)c3ccccc3n2)cc1` (configuration not stated), the figure is -2%; as for `COc1ccc(/C=C2\SC(=S)N(/C=C3\C(=O)N(c4ccccc4)N=C3C)C2=O)cc1OC`, 1%.
On to `CC1=CC(=C(c2ccc(N)c(C)c2)c2ccc(N)c(C)c2)C=CC1=N`, for which the growth inhibition is -2%.
On the same count and under the same terms, to `CC1C(c2ccccc2)SC(=N)N1C` (configuration not stated) belongs -1%; to `CC(/C=C/c1ccc([N+](=O)[O-])o1)=N/N1CC(CN2CCOCC2)OC1=O` (configuration not stated), -2%.
The same measure, in the same setting: as for `C=CC(C)(C)N1C(=O)C(C(C)=O)=C(O)C1Cc1c[nH]c2ccccc12` (configuration not stated), the figure is -2%.
Still for that read-out and setting: as for `O=C1c2cccc3cccc(c23)C(=O)N1CCNCCN1C(=O)c2cccc3cccc(c23)C1=O`, the figure is -3%; as for `Cc1ccc([N+](=O)[O-])c2c(NCCC[N+](C)(C)[O-])c3ccccc3nc12`, -2%.
With `COC(=O)C(Cc1c[nH]c2ccccc12)N1CN(C)c2ccccc2C1=O` (configuration not stated), the growth inhibition was 49%.
The same measure, in the same setting: as for `O=C(/N=N/C(=O)Oc1ccccc1)Oc1ccccc1`, the figure is -61%; as for `COc1cc([C@@H]2c3cc4c(cc3[C@@H](NC(=O)NO)[C@H]3COC(=O)[C@H]23)OCO4)cc(OC)c1O`, -5%; as for `CC1(C)CC(=O)C(/C=N/c2nc(-c3ccc(Br)cc3)cs2)=C(O)C1`, 4%.
As for `CCOC(=O)/C(=C/c1cccc(Cl)c1)N(CC)CC`, the growth inhibition was 8%.
On to `CC(C)OC(=O)NNc1cccc(Cl)c1`, for which the growth inhibition was 0%.
Same read-out and setting: to `CCC(=O)C1=C(O)c2cc(OC)ccc2CC1C(=O)OC` (configuration not stated) belongs -2%.
For the compound `O=S(=O)(NC1CCCC(c2ccccc2)C1)c1ccccc1` (configuration not stated), the growth inhibition was -3%.
For the compound `COc1ccc2nc3cccc([N+](=O)[O-])c3c(NCCCCCC(=O)O)c2c1`, the growth inhibition is 0%.
As for `CCO/C=C1\SC(=S)N(c2ccc(OCC)cc2)C1=O`, the growth inhibition was -13%.
On the same count and under the same terms, to `COc1cc(OC)c(CSCC(NC(=O)OCC2c3ccccc3-c3ccccc32)C(=O)O)c(OC)c1` (configuration not stated) belongs -2%; to `COC(=O)c1ccccc1N=NNc1cccc(SC)c1`, -16%; to `CC1=NN(C(=O)c2ccccc2O)C(=O)/C1=C/c1ccco1`, -5%.
As to `COc1ccccc1NC(=O)c1ccc(Cl)cc1`, the growth inhibition is -2%.
The same measure, in the same setting: as for `CC(C)=CCC/C(C)=C/CN1C(=O)C=CC1=O`, the figure is -3%; as for `O=C1CSC(c2ccccc2)N1c1ccc(-c2ccc(-n3c(-c4ccccc4)nc4ccccc4c3=O)cc2)cc1` (configuration not stated), 0%.
Take `N#CC1OB(O)c2ccccc21` (configuration not stated): the growth inhibition is -7%.
Take `O=C(NCCNCCNC(=O)c1cc(-c2ccccc2)nc2ccccc12)c1cc(-c2ccccc2)nc2ccccc12`: the growth inhibition is -2%.
For the compound `Brc1ccc(B2Nc3ccccc3N2)cc1`, the growth inhibition was -5%.
Still for that read-out and setting: as for `CCOP(=O)(OCC)/C(C#N)=C/c1cccc(Oc2ccccc2)c1`, the figure is -32%.

Still in this experiment, the particulars now being: S. cerevisiae mgt1 mutant growth inhibition; at 3.7 µM; stronger effect = higher value.
Consider `CN(C)CC(CN(C)C)C(=O)/C=C/c1ccc(Cl)cc1Cl`, for which the growth inhibition is -2%.
The same measure, in the same setting: as for `c1ccc2c(c1)ccn2CCc1c[nH]c2ccccc12`, the figure is -26%; as for `Cc1ccccc1NC(=O)c1c(C)oc2c1C(=O)c1ccccc1C2=O`, -35%.
Regarding `CC(C)OC(=O)NNc1c(Cl)cc(Cl)cc1Cl`, the growth inhibition is -2%.
`COc1ccc2nc3cccc([N+](=O)[O-])c3c(NCCNCCO)c2c1`: the growth inhibition was 1%.
As to `COc1ccc2c(c1)CCCC(Br)C2=O` (configuration not stated), the growth inhibition was 23%.
`CCC(OC(C)=O)C1CC(C(C)C)CCC1C` (configuration not stated): the growth inhibition was 0%.
As for `O=S(=O)(c1cccc(C(F)(F)F)c1)N1c2ccccc2-n2cccc2C1c1cccnc1` (configuration not stated), the growth inhibition was -16%.
Regarding `c1ccc(-c2cc(C3CO3)c3ccccc3n2)cc1` (configuration not stated), the growth inhibition is -4%.
Turning to `COc1ccc(/C=C2\SC(=S)N(/C=C3\C(=O)N(c4ccccc4)N=C3C)C2=O)cc1OC`, the growth inhibition is 3%.
On the same count and under the same terms, to `CC1=CC(=C(c2ccc(N)c(C)c2)c2ccc(N)c(C)c2)C=CC1=N` belongs 7%; to `CC1C(c2ccccc2)SC(=N)N1C` (configuration not stated), 0%; to `CC(/C=C/c1ccc([N+](=O)[O-])o1)=N/N1CC(CN2CCOCC2)OC1=O` (configuration not stated), -4%.
Still for that read-out and setting: as for `C=CC(C)(C)N1C(=O)C(C(C)=O)=C(O)C1Cc1c[nH]c2ccccc12` (configuration not stated), the figure is -4%; as for `O=C1c2cccc3cccc(c23)C(=O)N1CCNCCN1C(=O)c2cccc3cccc(c23)C1=O`, 0%.
For the compound `Cc1ccc([N+](=O)[O-])c2c(NCCC[N+](C)(C)[O-])c3ccccc3nc12`, the growth inhibition was 0%.
Still for that read-out and setting: to `COC(=O)C(Cc1c[nH]c2ccccc12)N1CN(C)c2ccccc2C1=O` (configuration not stated) belongs -1%; to `O=C(/N=N/C(=O)Oc1ccccc1)Oc1ccccc1`, -61%; to `COc1cc([C@@H]2c3cc4c(cc3[C@@H](NC(=O)NO)[C@H]3COC(=O)[C@H]23)OCO4)cc(OC)c1O`, -3%.
For the compound `CC1(C)CC(=O)C(/C=N/c2nc(-c3ccc(Br)cc3)cs2)=C(O)C1`, the growth inhibition was 6%.
For `CCOC(=O)/C(=C/c1cccc(Cl)c1)N(CC)CC`, the growth inhibition was 9%.
The same measure, in the same setting: as for `CC(C)OC(=O)NNc1cccc(Cl)c1`, the figure is 7%.
On to `CCC(=O)C1=C(O)c2cc(OC)ccc2CC1C(=O)OC` (configuration not stated), for which the growth inhibition was -1%.
Still for that read-out and setting: as for `O=S(=O)(NC1CCCC(c2ccccc2)C1)c1ccccc1` (configuration not stated), the figure is -2%; as for `COc1ccc2nc3cccc([N+](=O)[O-])c3c(NCCCCCC(=O)O)c2c1`, 26%; as for `CCO/C=C1\SC(=S)N(c2ccc(OCC)cc2)C1=O`, -6%.
Regarding `COc1cc(OC)c(CSCC(NC(=O)OCC2c3ccccc3-c3ccccc32)C(=O)O)c(OC)c1` (configuration not stated), the growth inhibition was 8%.
Same read-out and setting: to `COC(=O)c1ccccc1N=NNc1cccc(SC)c1` belongs -18%; to `CC1=NN(C(=O)c2ccccc2O)C(=O)/C1=C/c1ccco1`, 27%.
The same measure, in the same setting: to `COc1ccccc1NC(=O)c1ccc(Cl)cc1` belongs -1%; to `CC(C)=CCC/C(C)=C/CN1C(=O)C=CC1=O`, 18%; to `O=C1CSC(c2ccccc2)N1c1ccc(-c2ccc(-n3c(-c4ccccc4)nc4ccccc4c3=O)cc2)cc1` (configuration not stated), 1%.
Still for that read-out and setting: to `N#CC1OB(O)c2ccccc21` (configuration not stated) belongs -4%; to `O=C(NCCNCCNC(=O)c1cc(-c2ccccc2)nc2ccccc12)c1cc(-c2ccccc2)nc2ccccc12`, -1%; to `Brc1ccc(B2Nc3ccccc3N2)cc1`, -2%.
In the case of `CCOP(=O)(OCC)/C(C#N)=C/c1cccc(Oc2ccccc2)c1`, the growth inhibition is -40%.
